Source: PubChem BioAssay
Activity calls are given as the source filed them. Rule as the data show it, unless noted: active = inhibition above about 30%; inactive = the rest.

Experiments:
[1] = molecular target: Nuclear receptor coactivator 3 (Homo sapiens) (UniProt Q9Y6Q9); assay: NCOA3 GAL4-fusion reporter inhibition – cell-based, luminescence, quadruplicate, confirmation (AID 588792;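 active = mean inhibition over 43.08%, the solvent-only control mean plus 3 SD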;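 also: 0% = DMSO treated cells and 100% = gossypol at 36 µM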); settings: HEK293 GAL4-SRC3 luciferase reporter, at 3.6 µM, active compounds read high
Nuclear receptor coactivator 3 (Homo sapiens), sequence (Q9Y6Q9 whole entry, looked up, the tested form may be a part): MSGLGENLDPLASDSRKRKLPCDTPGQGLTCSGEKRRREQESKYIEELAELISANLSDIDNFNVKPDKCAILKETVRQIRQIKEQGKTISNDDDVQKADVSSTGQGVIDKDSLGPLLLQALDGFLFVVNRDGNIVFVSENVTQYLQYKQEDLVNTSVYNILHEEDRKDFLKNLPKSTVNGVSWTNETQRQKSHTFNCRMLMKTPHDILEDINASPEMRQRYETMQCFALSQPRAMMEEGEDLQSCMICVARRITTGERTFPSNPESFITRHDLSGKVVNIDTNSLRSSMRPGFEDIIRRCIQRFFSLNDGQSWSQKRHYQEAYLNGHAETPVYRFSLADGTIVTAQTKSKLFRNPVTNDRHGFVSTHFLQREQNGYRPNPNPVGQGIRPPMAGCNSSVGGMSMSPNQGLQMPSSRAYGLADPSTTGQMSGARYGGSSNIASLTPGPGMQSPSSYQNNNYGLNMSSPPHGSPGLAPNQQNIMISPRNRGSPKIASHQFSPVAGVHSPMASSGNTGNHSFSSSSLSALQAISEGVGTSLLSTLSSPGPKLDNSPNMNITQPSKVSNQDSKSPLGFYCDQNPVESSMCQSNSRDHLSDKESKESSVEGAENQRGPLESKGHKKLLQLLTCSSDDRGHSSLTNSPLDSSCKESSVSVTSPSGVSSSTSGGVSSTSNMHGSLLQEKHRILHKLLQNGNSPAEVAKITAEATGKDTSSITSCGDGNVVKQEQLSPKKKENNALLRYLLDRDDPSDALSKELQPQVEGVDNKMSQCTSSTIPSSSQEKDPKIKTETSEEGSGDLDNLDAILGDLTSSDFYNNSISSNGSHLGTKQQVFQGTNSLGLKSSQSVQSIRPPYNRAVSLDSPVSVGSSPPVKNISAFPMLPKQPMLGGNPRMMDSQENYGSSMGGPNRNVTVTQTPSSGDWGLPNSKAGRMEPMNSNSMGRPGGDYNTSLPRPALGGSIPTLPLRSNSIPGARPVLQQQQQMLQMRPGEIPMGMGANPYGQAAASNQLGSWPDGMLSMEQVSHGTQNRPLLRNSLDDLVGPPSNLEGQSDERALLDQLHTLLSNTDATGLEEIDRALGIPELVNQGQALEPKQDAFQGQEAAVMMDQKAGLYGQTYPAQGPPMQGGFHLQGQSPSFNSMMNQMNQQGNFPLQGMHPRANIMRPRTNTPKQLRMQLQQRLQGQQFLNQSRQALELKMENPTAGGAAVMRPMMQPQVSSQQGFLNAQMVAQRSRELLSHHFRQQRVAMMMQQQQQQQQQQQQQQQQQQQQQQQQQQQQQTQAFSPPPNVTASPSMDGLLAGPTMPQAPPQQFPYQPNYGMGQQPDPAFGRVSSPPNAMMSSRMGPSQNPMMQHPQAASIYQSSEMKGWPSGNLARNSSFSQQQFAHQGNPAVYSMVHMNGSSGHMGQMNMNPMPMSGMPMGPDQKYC

[2] = tested on: transactivating tegument protein VP16 (Human herpesvirus 1), Gal4-VP16 luciferase reporter; assay: repression of VP16-driven luciferase reporter – cell-based, luminescence, high throughput, counter-screen for SRC3 inhibitor project (AID 588794); settings: mammalian cells, at 3.6 µM, active compounds read high

Row | Compound | inhibition [1] | inhibition [2]
1 | COC(=O)c1ccc2c(c1)C(C)(C)C(/C=C/c1ccccc1O)=[N+]2C | 58.6% (active) | 43.5% (active)
2 | O=C1N(c2cccc(Cl)c2)C(c2ccc(Cl)cc2)N2CCCN12 (stereo not given) | 3.22% (inactive) | -0.24% (inactive)
3 | CCCCCCSc1ccc([C@H]2N[C@@](CC(C)C)(C(=O)OC)[C@H]3C(=O)N(C)C(=O)[C@@H]23)cc1OC | 4.49% (inactive) | -10.5% (inactive)
4 | c1ccc(NNC2=NCCCCC2)cc1 | 1.28% (inactive) | -9.77% (inactive)
5 | CNCC(C)COc1ccccc1OCc1ccccc1 (stereo not given) | 2.54% (inactive) | 10.4% (inactive)
6 | Cc1cc(C)nc(/N=C(\N)Nc2ccc(OCCC(C)C)cc2)n1 | -1.86% (inactive) | 23.4% (inactive)
7 | CC(=NNC(=O)c1ccncc1)c1ccc2ccccc2c1O | 45.1% (active) | 32.6% (active)
8 | COc1ccc(C(CC(=O)O)NC(=O)OC(C)(C)C)cc1 (stereo not given) | 4.59% (inactive) | 3.31% (inactive)
9 | CCOc1cccc(-n2nnnc2-c2ccc(OC)cc2)c1 | 7.46% (inactive) | 14.6% (inactive)
10 | CCCn1c(C)cc(C(=O)COc2ccc(C)nc2[N+](=O)[O-])c1C | 11.3% (inactive) | 6.56% (inactive)
11 | COc1ccc(OCCOCC(O)CN2CCOCC2)cc1 (stereo not given) | -13.2% (inactive) | -8.92% (inactive)
12 | COC(=O)c1ccc2c(c1)C(C)(C)C(/C=C/c1ccc(O)cc1)=[N+]2C | 66.6% (active) | 52.8% (active)
13 | Cc1nc2c(-c3ccc(F)cc3)cnn2c(N)c1-c1ccc(F)cc1 | 12% (inactive) | 9.51% (inactive)
14 | O=C(NCc1cccs1)C1CCCN(C(=O)Nc2ccccc2)C1 (stereo not given) | 17.7% (inactive) | 31.9% (active)
15 | Cc1ccc2c(c1)/C(=C/c1ccc(F)cc1)C(=O)N2 | 7.93% (inactive) | -3.06% (inactive)
16 | Cc1cccn2c(CNCC3(c4ccccc4)CCCC3)c(C(=O)N3CCOCC3)nc12 | 7.17% (inactive) | 6.26% (inactive)
17 | O=C(Nc1cccc2ccccc12)OC1C=CS(=O)(=O)C1 (stereo not given) | 25.6% (inactive) | 15.6% (inactive)
18 | S=C(Nc1cccc2ccccc12)NN1CCCCCC1 | 43.8% (active) | 33% (active)

Row | Compound | inhibition [1] | inhibition [2]
19 | Cn1nc(C(C)(C)C)cc1C(=O)NCc1ccc(N2CCCC2=O)cc1 | 10.7% (inactive) | 38.8% (active)
20 | Cc1cc(C)c2nc3nc(C)cc(C)c3c(N)c2c1 | 24.5% (inactive) | 57.9% (active)
21 | O=C(CCl)NC1CCCc2ccccc21 (stereo not given) | 1.81% (inactive) | -5.4% (inactive)
22 | CN(C)CCCOc1ccc2c(c1)Sc1ccccc1CC2=O | -10.4% (inactive) | -4.19% (inactive)
23 | CC(=O)c1c(C)[nH]c(C(=O)CSc2nc3ccccc3n2C)c1C | 2.74% (inactive) | 11.8% (inactive)
24 | Cc1cccc(Nc2nc(-c3c(C)nc4ccccn34)cs2)c1 | 19.1% (inactive) | 24.4% (inactive)
25 | Cc1nc(SCC(=O)NCc2ccc3c(c2)OCO3)c(C#N)c2c1CCCC2 | -21.9% (inactive) | -7.85% (inactive)
26 | CC1=C(NCCc2ccccc2)CCC1=O | 0.47% (inactive) | -7.31% (inactive)
27 | COc1ccc(-n2c(-c3ccc(Br)cc3)c[n+]3c2CCCCC3)cc1 | -0.37% (inactive) | 16.2% (inactive)
28 | CCN1/C(=C/c2cc[n+](C)cc2)C=Cc2cc(C)ccc21 | 17% (inactive) | 70.9% (active)
29 | COc1ccc(-c2csc(NC(=O)c3ccc(S(=O)(=O)N4CCc5ccccc5C4)cc3)n2)cc1 | 25.1% (inactive) | 24.1% (inactive)
30 | Clc1ccc(SCc2cc(N3CCOCC3)nc(-c3ccccn3)n2)cc1 | -5.99% (inactive) | 1.33% (inactive)
31 | CC(=O)c1cc(CC=C(C)C)c(O)c(CC=C(C)C)c1O | 4.99% (inactive) | -4.39% (inactive)
32 | O=C(NNC(=O)c1cccnc1SCc1cccc([N+](=O)[O-])c1)c1ccccn1 | 34.4% (inactive) | 30.1% (active)
33 | CC(C)(C)c1csc(Sc2ccc([N+](=O)[O-])cn2)n1 | 13.1% (inactive) | -8.39% (inactive)
34 | CC1CC(C)CN(c2nc(NCc3ccco3)nc(N)c2[N+](=O)[O-])C1 (stereo not given) | 9.73% (inactive) | 9.4% (inactive)
35 | C#CCN(C[C@@H]1[C@@H](OC(=O)NCc2ccccc2F)[C@@H](OC(=O)NCc2ccccc2F)Cn2c(=O)ccc(=O)n21)S(=O)(=O)c1ccc(C)cc1 | -2.92% (inactive) | 24.2% (inactive)
